Assay results taken from PubChem BioAssay AID588511 (Johns Hopkins Ion Channel Center, 2011).
The campaign covered roughly 310,000 compounds. About 3,600 (1.2%) were called active.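 How the source made its calls: active means ratio plate-corrected score three or more library SD toward inhibition, starting fluorescence score within five deviations; inactive means the rest.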 The list comes from a sample in which actives are over-represented; it also holds similar structures and randomly drawn compounds.

biological target: Anoctamin-1 (Mus musculus) (UniProt Q8BHY3); assay: blockers of mouse ANO1 Ca-activated Cl channel – cell-based, HTS, primary screen (AID 588511); conditions: HEK293 TMEM16A/YFP iodide influx fluorescence, ionomycin; at 10 µM;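 on normalized B-score (activity score, 25-100; higher = stronger inhibition): score derived from kinetic fluorescence span divided by baseline fluorescence per well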
Sequence (Q8BHY3 whole entry, looked up): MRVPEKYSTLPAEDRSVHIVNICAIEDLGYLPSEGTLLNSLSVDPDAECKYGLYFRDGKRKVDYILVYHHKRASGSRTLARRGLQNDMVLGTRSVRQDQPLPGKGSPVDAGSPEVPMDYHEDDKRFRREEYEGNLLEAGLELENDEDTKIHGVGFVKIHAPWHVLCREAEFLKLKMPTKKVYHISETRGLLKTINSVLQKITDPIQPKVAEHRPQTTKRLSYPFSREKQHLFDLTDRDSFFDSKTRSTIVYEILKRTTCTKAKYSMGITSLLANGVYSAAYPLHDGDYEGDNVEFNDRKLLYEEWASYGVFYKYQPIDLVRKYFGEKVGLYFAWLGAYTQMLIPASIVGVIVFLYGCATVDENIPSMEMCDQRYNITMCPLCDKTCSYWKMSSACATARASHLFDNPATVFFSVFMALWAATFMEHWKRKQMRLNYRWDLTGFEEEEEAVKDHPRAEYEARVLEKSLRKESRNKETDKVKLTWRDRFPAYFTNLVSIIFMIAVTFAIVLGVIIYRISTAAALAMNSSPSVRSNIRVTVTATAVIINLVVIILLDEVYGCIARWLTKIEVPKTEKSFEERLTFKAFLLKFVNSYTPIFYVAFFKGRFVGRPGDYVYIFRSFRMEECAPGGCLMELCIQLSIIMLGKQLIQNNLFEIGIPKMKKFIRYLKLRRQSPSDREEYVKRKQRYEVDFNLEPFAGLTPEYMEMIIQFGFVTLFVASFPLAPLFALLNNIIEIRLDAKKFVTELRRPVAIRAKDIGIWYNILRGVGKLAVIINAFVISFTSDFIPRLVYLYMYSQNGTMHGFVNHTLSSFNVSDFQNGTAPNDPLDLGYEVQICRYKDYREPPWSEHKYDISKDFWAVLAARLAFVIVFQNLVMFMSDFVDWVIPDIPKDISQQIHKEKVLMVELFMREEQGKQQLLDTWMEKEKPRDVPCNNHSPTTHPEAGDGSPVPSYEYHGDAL

SMILES	normalized B-score (activity score, 25-100; higher = stronger inhibition)
CCN(CC)S(=O)(=O)c1ccc(NC(=O)c2cnc(C)cn2)cc1	inactive
COC(=O)C1=C(C)NC2=C(C(=O)c3ccccc32)C1c1ccc(-c2ccc(C(=O)O)cc2)o1 (stereo not given)	25 (active)
COc1ccc(-n2c(C)cc(C(=O)COC(=O)c3cc(OC)c(OC)cc3NC(=O)c3cccs3)c2C)cc1	inactive
COC(=O)c1cc(NC(=O)c2cc(C(C)(C)C)nn2Cc2cccc(C)c2)ccc1N1CCOCC1	inactive
CC(Oc1ccc2ccccc2c1)C(=O)NNC(=S)NC(=O)c1ccco1 (stereo not given)	100 (active)
CCC(=O)c1ccc(OCC(=O)Nc2ccc3nc(C)sc3c2)cc1	inactive
C=CCC1(CC=C)CCCN1C(=O)c1cc(COc2ccc(-n3cncn3)cc2)on1	100 (active)
Cc1cccc(-n2c(=O)c3c(C)c(C)sc3n(CC(N)=O)c2=O)c1	inactive
COc1ccc(C2C(C(C)=O)=C(O)C(=O)N2c2nccs2)cc1 (stereo not given)	inactive
O=C(Cc1c(F)cccc1Cl)Nc1ncc([N+](=O)[O-])s1	100 (active)
Cc1ccccc1NC(=O)CNc1ccccc1N1CCCCC1	inactive
Cc1cccc(N(Cc2ccccc2)C(=O)c2cc(S(=O)(=O)N3CCOCC3)ccc2F)c1	inactive
C=CCn1c(CNS(=O)(=O)c2ccc(Br)cc2)nnc1SC	inactive
CC(C)NC(=O)/C(C#N)=C\c1ccc(N(C)C)c(Br)c1	inactive
COc1ccc(S(=O)(=O)N2CCCCCC2)cc1C(=O)N(C)Cc1cccc(OC)c1OC	inactive
O=C(CSC(=S)N1CCCCC1)c1c(F)cccc1F	inactive
N#Cc1c(-c2ccccc2)nc(SCc2cccc(C(F)(F)F)c2)[nH]c1=O	100 (active)
Cc1[nH]n(-c2cccc(Cl)c2)c(=O)c1-c1ccc(Cl)cc1	25 (active)
N=c1oc2ccccc2cc1C(=O)NCc1ccccc1	inactive
CCn1c(C)nc2c1C(=O)c1ccccc1C2=O	inactive
Cc1ccc(CSc2nc(-c3ccccc3)c(C#N)c(=O)[nH]2)cc1	100 (active)
CCOCCCNC(=O)c1cn(CC(C)C)c(=O)c2c1c1ccccc1n2C	inactive
O=C(CN1C(=O)S/C(=C\c2ccccc2F)C1=O)NCCCn1ccnc1	inactive
COc1ccc(NC(=O)C2COc3ccccc3O2)cc1 (stereo not given)	inactive
O=C(Nc1ccccc1C(=O)NCC1CCCO1)c1ccccc1F (stereo not given)	inactive
CCCOc1ccc(Cc2c(Cl)nc(SC)nc2NC)cc1	100 (active)
COc1ccc(SC[C@H](Cc2ccccc2)N2CCN(CCc3ccccc3)CCC2=O)cc1	inactive

SMILES	normalized B-score (activity score, 25-100; higher = stronger inhibition)
COc1ccc(C(=O)NC2CCCc3c2cnn3-c2cccc(C)c2C)c(OC)n1 (stereo not given)	100 (active)
COC(C[C@@H]1O[C@@H]1C(=O)[C@H](C)OCc1ccccc1)OC	inactive
CN(Cc1cccnc1)C(=O)c1cc(COc2ccc3ncccc3c2)on1	100 (active)
CCn1c(SCC(=O)NCC2CCCO2)nc2cc(S(=O)(=O)N3CCCCC3)ccc21 (stereo not given)	inactive
CC1CCN(C(=O)CN(c2ccc(Oc3ccccc3)cc2)S(C)(=O)=O)CC1	inactive
COc1cc(NC(=O)C2=CC(c3ccco3)=NS(=O)(=O)N2C)cc(OC)c1OC	inactive
Cc1ccc(O)c(/C=N/NC(=O)COc2ccc3c(C)cc(=O)oc3c2)c1	inactive
Cc1ccc2c(c1)N(S(=O)(=O)c1cc(-c3cc(C)no3)ccc1C)CCO2	25 (active)
CCc1ccccc1NC(=O)CSc1nnc(CCNC(=O)OC(C)(C)C)o1	inactive
Cc1c(C(=O)OC(C)C)sc(NC(=O)c2cccnc2)c1C#N	100 (active)
O=C(CCCN1C(=O)c2cccc3cccc(c23)C1=O)N1CCN(Cc2ccc3c(c2)OCO3)CC1	100 (active)
Cc1cccnc1NC(=O)Cn1c(=O)oc2ccccc21	inactive
COCCn1c(Cc2cccn2C)nnc1SCC(=O)Nc1nccs1	inactive
CC(=O)c1c(C)[nH]c(C(=O)COC(=O)CCOc2ccc(C)cc2)c1C	inactive
CC(=O)Nc1ccc(S(=O)(=O)Nc2cc(C)cn(Cc3ccc(C)cc3)c2=O)cc1	inactive
O=C(CNC(=O)c1ccccc1)Oc1ccc([N+](=O)[O-])cc1	inactive
CN(c1ccc(C(=O)N2CCc3ccccc3C2)cc1)S(C)(=O)=O	inactive
Cc1ccc(OCCCC(=O)Nc2ccc(S(=O)(=O)Nc3cc(C)nc(C)n3)cc2)cc1	inactive
CCC1(C)Cc2c(sc3[nH]c(=S)n(Cc4ccccc4)c(=O)c23)CO1 (stereo not given)	inactive
Cc1cc(C)c(-c2c(O)c3ccccc3n(C)c2=O)c(C)c1	inactive
O=C(Nc1cccc(Cl)c1)Nc1ccccc1NS(=O)(=O)c1cccs1	100 (active)
CC(Cc1cccs1)NC(=O)c1cccc(Cl)c1 (stereo not given)	inactive
O=C(CCCN1CCc2[nH]c3ccc(F)cc3c2C1)c1ccc(F)cc1	inactive
Cc1ccc(C2C3=C(Nc4[nH]n(-c5ccccc5)c(=O)c42)c2ccccc2C3=O)cc1 (stereo not given)	inactive
COc1ccccc1C(=O)Nc1ccccc1C(=O)Nc1ccccc1	inactive
O=c1cc(C(F)(F)F)[nH]c(=O)n1C1CCCCC1	25 (active)
CCOC(=O)c1cccc(NC(=O)CCn2nnc3ccccc32)c1	100 (active)

SMILES	normalized B-score (activity score, 25-100; higher = stronger inhibition)
COc1ccccc1CNC(=O)Cn1c(=O)oc2cc(Cl)ccc21	inactive
O=C(N/N=C/c1cccc2cccnc12)[C@H]1C[C@@H]1c1ccccc1	inactive
Cc1ccc(Cc2nnc(SCC(=O)Nc3ccc(C)cc3C)[nH]c2=O)cc1	inactive
Cc1cc(N=Nc2ccc3ccccc3c2)ccc1O	inactive
CC(=O)c1ccccc1OCc1ccc(C(=O)c2ccccc2)cc1	25 (active)
Cc1ccc(S(=O)(=O)N[C@@H](Cc2ccccc2)C(=O)N2CCC(C(=O)N[C@H](C(=O)O)C(C)O)CC2)cc1 (stereo not given in full)	inactive
O=C(Nc1ccc(Cl)cc1)/C(=C1\CCCN1)[N+](=O)[O-]	inactive
CN(C)S(=O)(=O)c1ccc(Oc2ccc(S(=O)(=O)N(C)C)cc2)cc1	inactive
S=C(Nc1ccc(Br)cc1)NC1CCN(Cc2ccccc2)CC1	25 (active)
O=C(N/N=C/c1cccc(OCc2ccccc2)c1)c1ccc(Br)o1	inactive
O=C(C1CC1)N1CCN=C1SCc1ccc(Cl)cc1	inactive
CCOC(=O)N/N=C1\CC(C)S(=O)(=O)c2ccc(Cl)cc21 (stereo not given)	inactive
Clc1ccc(-c2nnc(SCc3nc4ccccc4s3)o2)cc1	inactive
CN(c1cccc(NC(=O)c2ccc(CN3CCc4ccccc4C3)cc2)c1)S(C)(=O)=O	25 (active)
Cc1cc([N+](=O)[O-])ccc1NC1CCCC1	inactive
CSc1nnc2c(n1)OC(c1cn(C)c3ccccc13)N(C(C)=O)c1ccccc1-2 (stereo not given)	inactive
Cc1ccc(C(=O)N/C(=C\c2cn(C)c3ccccc23)C(=O)N2CCN(C)CC2)cc1	inactive
CCN(CC)C(=O)Oc1ccc(OC(=O)N(CC)CC)cc1	inactive
CCn1c(SCc2ccccc2)nc2c(c1=O)SCC2	inactive
CCCOc1ccccc1C1CC(=O)Nc2cc3c(cc21)OCO3 (stereo not given)	25 (active)
O=C1NCCn2nc3ccccc3c21	inactive
CCOC(=O)C1Nc2ccc(C(F)(F)F)cc2C2C=CCC12 (stereo not given)	inactive
CCN(CC)S(=O)(=O)c1ccc(Cl)c(NC(=O)c2ccncc2)c1	inactive
COc1ccc(F)cc1C(=O)C1CCCN(C(=O)CCc2ccccn2)C1 (stereo not given)	inactive
c1ccc2c(c1)C(=NC1CCCCC1)NC2=NC1CCCCC1	inactive
O=C(/C=C/Nc1ccc(S(=O)(=O)Nc2cnc3ccccc3n2)cc1)c1cccnc1	inactive
CC(C)NS(=O)(=O)c1ccc(NC(=O)C2CCCCC2)cc1	inactive

SMILES	normalized B-score (activity score, 25-100; higher = stronger inhibition)
Cc1csc(NC(=S)Nc2cccc(Cl)c2)n1	inactive
N#Cc1c(-c2ccccc2)nc(SCc2ccc([N+](=O)[O-])cc2)[nH]c1=O	inactive
COc1ccc([C@H]2[C@H](C(C)=O)N3N=Cc4ccccc4C3C23C(=O)OC(C)(C)OC3=O)cc1 (stereo not given in full)	inactive
Cc1ccc(-n2ncc3c(=O)[nH]cnc32)c(C)c1	inactive
COC(=O)Cc1ccc(N(Cc2ccccc2F)S(=O)(=O)c2ccc(Br)cc2)cc1	inactive
Cc1cccc(-c2nc(CS(=O)CC(=O)NC(C)CCc3ccccc3)c(C)o2)c1 (stereo not given)	inactive
COc1cccc(-n2c(SCC(=O)NC3CCCCC3)nc3n[nH]c(C)c3c2=N)c1	inactive
CCOC(=O)C1=C(CN2CCc3ccccc32)NC(=O)NC1c1cccc([N+](=O)[O-])c1 (stereo not given)	25 (active)
O=C(Nc1nc2ccccc2s1)c1ccc2c(c1)OCO2	inactive
COc1ccc(NS(=O)(=O)c2ccc(C)c(C(=O)NNC(=O)c3csc(N4CCOCC4)n3)c2)cc1	inactive
CC(C)Cn1cnc2c1c(=O)n(CC(=O)NN)c(=O)n2Cc1ccccc1	inactive
C[C@@H]1NC(=O)c2cc([N+](=O)[O-])cc(F)c2NCCC[C@@H](C(N)=O)NC(=O)[C@H](CC(N)=O)NC1=O	inactive
COC(=O)[C@@H]1C[C@@]2(O)[C@H](O)[C@H](O)[C@H](O)C[C@H]2N1Cc1ccc(C(C)(C)C)cc1	inactive
O=C(N/N=C1\CCSC1)c1cc(Cl)ccc1O	inactive
Cc1nc(SCC(=O)N2CCc3ccccc3C2)c2c(C)c(C)sc2n1	100 (active)
O=C1CC(C(F)(F)C(F)(F)C(F)(F)C(F)(F)F)=Nc2ccccc2N1	inactive
O=C(Nc1cccnc1)c1noc2c1CCCCC2	inactive
CCOC(=O)C1CCN(C(=O)C2CCCN(S(=O)(=O)c3ccc(OC)c(Cl)c3)C2)CC1 (stereo not given)	inactive
COc1ccccc1CNS(=O)(=O)c1ccc2c(c1)NC(=O)CS2	inactive
Cc1ccc(-c2nn(C(C)(C)C)c3ncnc(N)c23)cc1	inactive
CCOc1ccc(NC(=O)CCCCCN2C(=O)[C@@H]3Cc4ccccc4CN3C2=O)cc1	inactive
Cc1ccccc1NC(=O)NCC1CCN(Cc2cccc(Cl)c2)CC1	inactive
O=C(NNS(=O)(=O)c1ccccc1C(F)(F)F)c1cc2ncc(C(F)(F)F)cc2s1	inactive
CC(C)OCCCNC(=O)c1cc(Sc2ccc(F)cc2)nc2ccccc12	inactive
